Reference: PubChem BioAssay (NCI)
The panel holds about 83,000 compounds, 20% with a hit somewhere; the sample as a whole holds those more often.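 Cells were grown in 96-well plates and exposed to the test compound at a single concentration for 48 hours; results are reported as percent growth, with values below 10 considered active.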 Unmarked numbers belong to inactive results. Calls of active or inactive are those of the source.

Tested on: MDA-MB-468 breast
Experiment: NCI-60 one-dose screen, 48 h (100 = growth as untreated, 0 = no growth, -100 = all killed)
Conditions: 10 µM unless noted

Row | Structure (SMILES) | growth
1 | Nc1cc(-c2ccc(Cl)cc2)nn1-c1nc(-c2ccc(Br)cc2)cs1 | 99.4%
2 | Cn1cc(-c2csc(-c3ccccc3)n2)c2cccnc21 | -34% [100 µM] (active)
3 | Cc1ccc(C(=O)/C=C/c2ccccc2)s1 | 89.7%
4 | O=c1c2ccccc2n2cnc3ccc(Cl)c1c32 | 79.1%
5 | CN1CCN(CC(=O)Nc2nc(-c3cccc(NS(=O)(=O)c4cccc5c(N(C)C)cccc45)c3)cs2)CC1 | 38.7%
6 | COc1cc2nc(Nc3cccc(NC(C)=O)c3)nc(N)c2cc1OC | 88.8%
7 | O=C1OCC2=C1C(c1ccccc1)c1cc3c(cc1N2CCO)CCC3 (configuration not stated) | 15%
8 | COc1cc(C(=O)c2c(-c3ccccc3)oc3ccccc23)cc(OC)c1O | 0.857% (active)
9 | CCCCCCCC/C=C/CCCCCCCC1=NC(C)(C)CN1c1ccccc1 | 85.7%
10 | O=c1oc2ccc(F)cc2c(=O)n1-c1ccc(Br)cc1F | 0.698% (active)
11 | COc1ccc(-c2cc(-c3nnc(SC/C(=N\O)c4ccccc4)n3-c3ccccc3)c3ccccc3n2)cc1 | 107%
12 | CSc1nc(S(C)(=O)=O)nc2[nH]c(=O)[nH]c12 | 103%
13 | CC(=O)N1N=C(c2ccc(Nc3nc(NCCO)nc(NCCO)n3)cc2)CC1c1ccc(Cl)cc1 (configuration not stated) | 105%
14 | CC(CNc1nc(Nc2ccc(Cl)c(Cl)c2)nc(C(Cl)(Cl)Cl)n1)N(C)C (configuration not stated) | -43.3% (active)
15 | O=C(CN1C(=O)NC2NC(=O)NC21)N/N=C/c1ccccc1[N+](=O)[O-] (configuration not stated) | 98.5%
16 | Cc1cc2nc3c4cc(O)ccc4n(CCN(C)C)c3nc2cc1C | -38.4% (active)
17 | COc1cc2nccc(Oc3ccc(NC(=O)C4(C(=O)Nc5ccc(F)cc5)CC4)cc3)c2cc1OC(=O)c1ccc(N)cc1 | 59.3%
18 | Clc1ccc(Nc2scc3[n+]2CCC3)cc1 | 86.3%
19 | O=S(=O)(NCCCNc1nccc(-c2c(-c3ccccc3)nc3sccn23)n1)c1ccc(F)cc1 | 35.5%

Row | Structure (SMILES) | growth
20 | CC1(C)O[C@H]2OC3CCC(=O)CC3(O)[C@H]2O1 (some centres not stated) | 98.5%
21 | COc1c(N2CC3CCCNC3C2)c(F)cc2c(=O)c(C(=O)N/N=C/c3ccc(N(C)C)cc3)cn(C3CC3)c12 (configuration not stated) | 79%
22 | COc1ccc(Nc2nccc(N3CCN(c4c5ccc(Cl)cc5nc5ccc(OC)cc45)CC3)n2)cc1 | 31.5%
23 | COC(=O)Nc1nc2ccc(C(=O)c3ccccc3)cc2[nH]1 | -13.7% (active)
24 | Cc1cc(=O)n2nnc3cc(C(F)(F)F)ccc3n12 | 122%
25 | O=C1/C(=C/c2ccc([N+](=O)[O-])cc2)Oc2ccc(O)cc21 | -63.3% (active)
26 | COc1ncnc2c(-c3ccccc3)cn(COCc3ccccc3)c12 | 42.1%
27 | O=C(Nc1ccc(Nc2ncccn2)cc1)NC1C=c2ccccc2=CC1 (configuration not stated) | 110%
28 | O=C1N=c2ccccc2=C1c1sc(=Nc2ccccc2)n(Nc2ccccc2)c1O | 123%
29 | CCOC(=O)c1cc(C(=O)c2ccc(F)cc2F)n2ccccc12 | 102%
30 | O=[N+]([O-])c1ccc(NC(=S)NNC(=S)Nc2ccc(F)cc2)cc1 | 74.6%
31 | COc1ccccc1-c1c(-c2ccc(Cl)cc2)c2cc3c(cc2[nH]c1=O)OCCO3 | 62.7%
32 | COc1ccc(-c2nc3c(c(-c4ccccc4)nn3-c3ccccc3)c(-c3ccc(N4CCOCC4)cc3)c2C#N)cc1 | 97.8%
33 | COc1ccc(-c2nc(-c3nc4ccc(C)cc4[nH]3)c3ccccn23)cc1 | 45.4%
34 | COc1ccc(CCCc2c3[n+](cc4c(OC)c(OC)ccc24)CCc2cc4c(cc2-3)OCO4)cc1 | 1.74% (active)
35 | O=c1cc(C2NNC(=S)N2)c2ccc3ccccc3c2o1 (configuration not stated) | 128%
36 | O=C(N/N=c1/ccoc2cccnc12)N1CCN(c2ncccn2)CC1 | 2.98% (active)
37 | CCOC(=O)c1ccncc1 | 89.1%
38 | Cc1ccc([N+](=O)[O-])c(C)n1 | 112%

Row | Structure (SMILES) | growth
39 | COCCNC(C(=O)c1ccccc1)c1ccccc1 (configuration not stated) | 90.8%
40 | C(=C\c1nccc2c1[nH]c1ccccc12)/c1ccccc1 | -54% (active)
41 | CCCCCN1C=C/C(=C\C(=O)N(C)c2ccc(Br)cc2)c2ccccc21 | 73.8%
42 | CNC(=O)c1cc(Oc2cccc3nc(Nc4ccc(Cl)c(F)c4)ccc23)ccn1 | 51.3%
43 | O=C(CN1CCN(c2cc(=O)[nH]c3ccc(F)cc23)CC1)N(c1ccccc1)c1ccccc1 | 98.6%
44 | C=C(C)[C@@H]1CC[C@]2(C(=O)OC)CC[C@]3(C)[C@H](CC[C@@H]4[C@@](C)(CCc5nn[nH]n5)[C@H](C(=C)C)CC[C@]43C)[C@@H]12 | -7.51% [100 µM] (active)
45 | C#C[C@]1(O)CC[C@H]2[C@@H]3CC=C4c5sc(N(C)c6ccccc6)nc5CC[C@]4(C)[C@H]3CC[C@@]21C | 76.2%
46 | CCN1C(=O)N(CC)C2C1N=C(SC)N2/N=C/C=C/c1ccccc1OC (configuration not stated) | 1.3% (active)
47 | COc1cccc(-c2nc3sccn3c2-c2ccnc(NCCCNS(=O)(=O)c3cccc(Cl)c3)c2)c1 | 24.6%
48 | O=C(Nc1ccc2c(c1)-c1ccccc1C2)C1CC(=O)N(c2ccc3c(c2)OCO3)C1 (configuration not stated) | 52.7% [50 µM]
49 | O=c1/c(=C\c2ccc(-c3ccccc3)o2)sc2nc(-c3ccccc3)nn12 | 124%
50 | COc1ccc(-c2cnoc2-c2cc(OC)c3c(c2)OCCO3)cc1 | 20.4%
51 | N#CC1=C(N)Oc2c(sc3c(F)cccc23)C1c1ccc(F)cc1 (configuration not stated) | 26.5%
52 | O=C(CCNC(=O)c1nc(-c2ccccc2)n(-c2ccc(Cl)cc2)n1)NO | 107%
53 | COc1ccc(Cl)cc1NC(=O)c1cc2c(n1C)-c1nc(NC(=O)C(C)C)sc1CC2 | 88.5%
54 | CCCCCCNC(=O)c1cc(NCc2cc(O)ccc2O)ccc1O | 65.6%
55 | CCNC(=O)CCCCC(=O)c1c(C)[nH]c(/C=C2\N=C(c3ccc[nH]3)C=C2OC)c1C | -22.7% (active)
56 | CCN(CC)CCOc1ccc(/C(=C(\C)c2ccc(F)c(OC)c2)c2ccc(Cl)cc2)cc1 | -15.7% (active)
57 | N#Cc1c(-c2ccc(Cl)cc2)nc(NN=Cc2cccc(Cl)c2)nc1N1CCOCC1 | 85.1%
